Reference: PubChem BioAssay (NCATS)
Inconclusive results are not listed. Activity calls are given as the source filed them. The call rests on the fitted dose curve; in most records, active means well fitted curve in the direction sought with a large enough effect; inconclusive means small, poorly fitted or top-dose-only effect, or another doubt; inactive means no such curve, though single readings can be large; an effect the other way counts as inactive or inconclusive.

Tests used:
[1] = system: Nanoluciferase (engineered Oplophorus gracilirostris luciferase); assay: Primary Nanoluciferase (NLuc) qHTS assay for identification of artifact compounds. (AID 1845222); conditions: NLuc-conditioned medium, Nano-Glo luminescence, 5 min; series mostly up to 54.1 µM
In short: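 Luminescence read-out of secreted NLuc in S16 cell conditioned medium (1:55); compounds tested with 15 min RT preincubation, then Nano-Glo substrate 1:100, 5 min. % inhibition vs no-enzyme and DMSO controls, 4-parameter Hill fit.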

[2] = Primary redox qHTS assay for identification of artifact compounds. (AID 1845223); conditions: Amplex Red/HRP redox cycling with DTT, fluorescence; series mostly up to 53.8 µM
In short: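 Redox-cycling detection via DTT (250 uM final) oxidation coupled to Amplex Red (25 uM)/HRP (250 mU/mL) in HBSS. 15 min preincubation plus 30 min after DTT, room temperature. Ex/Em 525/598 nm; 4-parameter Hill fit against DMSO and 10 uM DA3003.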

[3] = Quantitative High-Throughput drug screen in 47 multiple myeloma cell lines against the NCATS MIPE library collection: FR4_PLB cell viability assay (AID 1918924; further: nearly all actives have a fitted effect of over 35% in size; further: potency means the concentration at half of the fitted maximal effect); conditions: FR4_PLB myeloma cells viability, CellTiter-Glo ATP, 48 h; series mostly up to 45.8 µM
In short: (§1)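 qHTS of the MIPE 4.0 collection: 500 myeloma cells/well, 48 h drug exposure at 37C in 5% CO2, then CellTiter-Glo for 5 min at room temperature before luminescence reading.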

[4] = Quantitative High-Throughput drug screen in 47 multiple myeloma cell lines against the NCATS MIPE library collection: Delta47_JCRB cell viability assay (AID 1918925; further: nearly all actives have a fitted effect of over 45% in size; further: potency means the concentration at half of the fitted maximal effect); conditions: Delta47 myeloma viability, CellTiter-Glo ATP, 48 h; series mostly up to 45.8 µM
In short: (§2)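 We plated 500 myeloma cells per well, pinned in MIPE 4.0 compounds, and incubated for 48 hours at 37C. ATP was then quantified with CellTiter-Glo, with DMSO and media-only wells defining 100% and 0%.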

[5] = Quantitative High-Throughput drug screen in 47 multiple myeloma cell lines against the NCATS MIPE library collection: EJM_DSMZ cell viability assay (AID 1918926; further: nearly all actives have a fitted effect of over 30% in size; further: potency means the concentration at half of the fitted maximal effect); conditions: EJM myeloma cell viability, CellTiter-Glo ATP, 48 h; series mostly up to 45.8 µM
In short: as §2

[6] = Quantitative High-Throughput drug screen in 47 multiple myeloma cell lines against the NCATS MIPE library collection: AMO1_DSMZ cell viability assay (AID 1918927; further: nearly all actives have a fitted effect of over 30% in size; further: potency means the concentration at half of the fitted maximal effect); conditions: AMO1 myeloma cells viability, CellTiter-Glo ATP luminescence, 48 h; series mostly up to 45.8 µM
In short: as §2

[7] = Quantitative High-Throughput drug screen in 47 multiple myeloma cell lines against the NCATS MIPE library collection: ARD_JJKsccE7 cell viability assay (AID 1918929; further: potency means the concentration at half of the fitted maximal effect); conditions: ARD myeloma cell line viability, CellTiter-Glo, 48 h; series mostly up to 45.8 µM
In short: as §2

[8] = Quantitative High-Throughput drug screen in 47 multiple myeloma cell lines against the NCATS MIPE library collection: Karpas620_DSMZ cell viability assay (AID 1918959); conditions: Karpas620 myeloma viability, CellTiter-Glo ATP luminescence, 48 h; series mostly up to 45.8 µM; further: nearly all actives have a fitted effect of over 30% in size; further: potency means the concentration at half of the fitted maximal effect
In short: as §1

[9] = Quantitative High-Throughput drug screen in 47 multiple myeloma cell lines against the NCATS MIPE library collection: ARP1_JJKsccF8 cell viability assay (AID 1918928; further: nearly all actives have a fitted effect of over 40% in size; further: potency means the concentration at half of the fitted maximal effect); conditions: ARP1 myeloma cells viability, CellTiter-Glo ATP, 48 h; series mostly up to 45.8 µM
In short: (§3)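 500 cells/well; MIPE 4.0 library pinned in; 48 h, 37 °C, 5% CO2; CellTiter-Glo ATP luminescence. Controls: DMSO = 100% viability, medium only = 0%.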

[10] = Quantitative High-Throughput drug screen in 47 multiple myeloma cell lines against the NCATS MIPE library collection: KMM1_JCRB cell viability assay (AID 1918960); conditions: KMM1 myeloma viability, CellTiter-Glo ATP luminescence, 48 h; series mostly up to 45.8 µM; further: potency means the concentration at half of the fitted maximal effect; nearly all actives have a fitted effect of over 30% in size
In short: as §3

Measured: Potency

N#Cc1c(C2CCNCC2)cc(-c2c(O)cccc2OCC2CC2)nc1N
active: [3] 23.5 µM | [4] 16.6 µM | [5] 18.7 µM | [6] 13.2 µM | [7] 3.72 µM | [8] 9.35 µM
inactive: [1] | [2]

CCOc1cc2c(c(F)c1OCC)C(=N)N(CC(=O)c1cc(N3CCOCC3)c(OC)c(C(C)(C)C)c1)C2
inactive: [1] | [2]
active: [3] 23.5 µM | [4] 14.8 µM | [5] 20.9 µM | [9] 18.7 µM

O=C(Nc1cc2cc[nH]c2cn1)c1ccccc1
active: [3] 14.8 µM | [4] 9.35 µM | [5] 8.33 µM | [7] 10.5 µM | [8] 4.69 µM
inactive: [1] | [2]

c1cc(N[C@@H]2CCNC2)nc(-c2cnc3ccc(-c4cn[nH]c4)cn23)c1
active: [3] 11.8 µM | [4] 9.35 µM | [5] 13.2 µM | [7] 26.4 µM | [8] 10.5 µM | [10] 8.33 µM
inactive: [1] | [2]

C=C(C)[C@@H]1CC[C@]2(C)CC[C@]3(C)[C@H](CC[C@@H]4[C@@]5(C)CC[C@H](O)C(C)(C)[C@H]5CC[C@]43C)[C@@H]12
inactive: [3] | [4] | [5] | [6]

C[C@H](NC(=O)Cc1cc(F)cc(F)c1)C(=O)N[C@H](C(=O)OC(C)(C)C)c1ccccc1
not listed: [1] | [2] | [10]
inactive: all other assays above

CC(O)(C#Cc1ccc2c(c1)N(c1nc(N)ncc1Cl)CC2)c1nccs1 (stereo not drawn)
active: [4] 2.09 µM | [5] 11.8 µM | [6] 13.2 µM | [7] 18.7 µM | [10] 5.26 µM
inactive: [1]

CC[C@]12C=CCN3CC[C@@]4(c5cc([C@@]6(C(=O)OC)C[C@H]7C[C@@H](C(C)(F)F)CN(Cc8c6[nH]c6ccccc86)C7)c(OC)cc5N(C)[C@H]4[C@@](O)(C(=O)OC)[C@H]1OC(C)=O)[C@@H]32
active: [3] 0.0017 µM | [4] 0.0093 µM | [5] 0.118 µM | [6] 0.0059 µM | [9] 0.0047 µM | [7] 0.0042 µM

CC(C)(O)[C@H]1CC[C@@](C)([C@H]2[C@@H](O)C[C@@]3(C)[C@@H]4C[C@H](O[C@@H]5O[C@H](CO)[C@@H](O)[C@H](O)[C@@H]5O)[C@H]5C(C)(C)[C@@H](O[C@@H]6OC[C@@H](O)[C@H](O)[C@@H]6O)CC[C@@]56C[C@@]46CC[C@]23C)O1
not listed: [1] | [2] | [10]
inactive: all other assays above

COc1cc(C=CC(=O)CC(=O)C=Cc2ccc(O)c(OC)c2)ccc1O
active: [3] 10.8 µM | [4] 4.29 µM | [5] 21.5 µM | [6] 5.4 µM | [9] 8.55 µM | [7] 6.05 µM | [8] 3.4 µM | [10] 4.81 µM

CN(C)c1ccc(C(=O)NCCCCCCC(=O)NO)cc1
active: [3] 0.132 µM | [4] 0.59 µM | [5] 1.87 µM | [6] 0.235 µM | [9] 0.743 µM | [7] 0.332 µM | [8] 0.743 µM | [10] 0.105 µM

C[C@@H]1[C@H](C)CC[C@]2(C(=O)O)CC[C@]3(C)C(=CC[C@@H]4[C@@]5(C)C[C@@H](O)[C@H](O)[C@@](C)(CO)[C@H]5CC[C@]43C)[C@@H]12
not listed: [1] | [2] | [10]
inactive: all other assays above

CN(C)CCN1C(=O)c2cccc3cc(N)cc(c23)C1=O
active: [3] 23.5 µM | [4] 11.8 µM | [5] 23.5 µM | [6] 4.18 µM | [9] 20.9 µM | [7] 29.6 µM | [8] 26.4 µM | [10] 18.7 µM

CC(C)c1cc(C(C)C)c(CC(=O)NS(=O)(=O)Oc2c(C(C)C)cccc2C(C)C)c(C(C)C)c1
active: [6] 4.69 µM | [10] 4.69 µM
inactive: [1] | [4] | [8]

CNC(=O)c1cccc(-c2ccc3c(N4CCOC[C@H]4C)nc(N4CCOC[C@H]4C)nc3n2)c1
active: [3] 0.0662 µM | [4] 0.0296 µM | [5] 1.66 µM | [6] 0.0833 µM | [9] 0.0187 µM | [7] 1.18 µM

Cn1cnc(=N)c2[nH]cnc21
active: [3] 0.148 µM | [4] 0.132 µM | [5] 0.526 µM | [6] 0.0833 µM | [9] 0.118 µM | [7] 0.105 µM | [8] 0.296 µM | [10] 0.132 µM

CC1=C(C(=O)Nc2cc3cn[nH]c3cc2F)C(c2ccc(Cl)cc2F)N=C(c2ccnc(Cl)c2)N1 (stereo not drawn)
inactive: [2]
active: [4] 11.8 µM | [6] 14.8 µM | [7] 20.9 µM | [10] 20.9 µM

O=c1c(O)c(-c2ccc(O)c(O)c2)oc2cc(O)ccc12
active: [3] 20.9 µM | [4] 11.8 µM | [5] 20.9 µM | [6] 10.5 µM | [9] 20.9 µM

OCCN1C[C@H](O)[C@@H](O)[C@H](O)[C@@H]1CO
not listed: [1] | [2] | [10]
inactive: all other assays above

CC(=O)NCC(=O)N1[C@H]2CC[C@H]1c1cc(Nc3ncc(C(F)(F)F)c(NC4CCC4)n3)ccc12
active: [3] 9.35 µM | [4] 0.662 µM | [5] 7.43 µM | [6] 0.235 µM | [9] 4.69 µM | [7] 1.66 µM | [8] 1.32 µM
